Consider 16 compounds from PubChem BioAssay.

Assay [1] relates to PRMT1 (protein arginine N-methyltransferase 1). The experiment in a line: small molecules binding arginine methyltransferase PRMT1 – biochemical, small-molecule microarray, 635 nm fluorescence, primary screen (AID 1088).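 Note: binding of Prmt1 protein to compounds spotted on small-molecule microarray slides.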 Conditions: higher = more signal.
Assay [2] is described as follows: growth effects on S. cerevisiae YJM789 – YJM789 clinical isolate, OD600, 24 h, basal, primary screen (AID 1089).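 Note: growth of clinical yeast isolate S. cerevisiae YJM 789 seeded 1000 cells per well; test concentration not given here.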 Conditions: higher = more signal, called active from +8 up or from −8 down unless noted.
Assay [3] in a line: S. pombe growth modifiers, basal conditions – strain 972, OD600, 24 h, no modulator, primary screen (AID 1090).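 Note: basal condition with compound alone and no growth modifier present; test concentration not given here.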 The following applies: S. pombe 972 growth; higher = more signal, called active from +8 up or from −8 down unless noted.
A short description of assay [4]: budding yeast growth modifiers under rapamycin – strain BY4716, OD600, 96 h, primary screen (AID 1091). Note: test concentration not given here. Conditions: S. cerevisiae BY4716 + rapamycin; higher = more signal, called active from +8 up or from −8 down unless noted.
In assay [5] the target is Torsin-1A-interacting protein 2 (Homo sapiens) (UniProt Q8NFQ8). Nature of the assay: small molecules binding lysate-expressed LULL1 – cell lysate, human LULL1 lysate, 635/667 nm fluorescence, primary screen (AID 1092).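 Note: probe is lysate of COS7 cells overexpressing human LULL1; score merges per-feature 667 nm fluorescence with signal-to-noise.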 Conditions: small-molecule microarray, hLULL1 lysate binding, 635 nm fluorescence; higher = more signal.
A short description of assay [6]: optical density change of DRC41 E. coli – strain DRC41, OD650, 24 h, E. coli filamentation project, primary screen (AID 1093).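 Note: MC1000 strain lacking acrAB efflux and sulA so SOS filamentation is blocked; test concentration not given here.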 Conditions: E. coli DRC41 growth; higher = more signal, called active from +8 up or from −8 down unless noted.
The nature of assay [7]: probe aLefty2 binding to arrayed compounds – biochemical, biotinylated probe, 635/667 nm fluorescence, primary screen (AID 1094).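 Note: score merges spot fluorescence near 667 nm with spot signal-to-noise ratio.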 The following applies: higher = more signal; small-molecule microarray, probe aLefty2, fluorescence unless noted.
The test system of assay [8] is Noggin (protein binding on small-molecule microarray). Nature of the assay: small molecules binding Noggin protein – biochemical, 635/667 nm fluorescence, primary screen (AID 1095).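 Note: score merges 667 nm feature fluorescence with signal to noise over triplicate slides.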 Conditions: 635 nm fluorescence, higher = more signal.
Assay [9] has as its target Neurogenic locus notch homolog protein 3 (Homo sapiens) (UniProt Q9UM47). The experiment in a line: small molecules binding NOTCH3 protein – biochemical, 635/667 nm fluorescence, primary screen (AID 1096). Conditions: small-molecule microarray, 635 nm fluorescence, higher = more signal.
Assay [10] in a line: probe aEGFR binding to arrayed compounds – biochemical, biotinylated probe, 635/667 nm fluorescence, primary screen (AID 1097).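 Note: probe is a biotinylated anti-EGFR antibody binding compounds printed on slides; score combines fluorescence near 667 nm and signal to noise of each spot.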 The following applies: higher = more signal; small-molecule microarray, probe aEGFR, fluorescence unless noted.

SMILES strings stand for the structures. Values joined by “and” are separate entries in the source; they are usually repeats but may differ in a detail not shown here. Equal values may be shown once. Active and inactive are the calls of the source.

Neurogenic locus notch homolog protein 3 (Homo sapiens), sequence (Q9UM47 whole entry, looked up): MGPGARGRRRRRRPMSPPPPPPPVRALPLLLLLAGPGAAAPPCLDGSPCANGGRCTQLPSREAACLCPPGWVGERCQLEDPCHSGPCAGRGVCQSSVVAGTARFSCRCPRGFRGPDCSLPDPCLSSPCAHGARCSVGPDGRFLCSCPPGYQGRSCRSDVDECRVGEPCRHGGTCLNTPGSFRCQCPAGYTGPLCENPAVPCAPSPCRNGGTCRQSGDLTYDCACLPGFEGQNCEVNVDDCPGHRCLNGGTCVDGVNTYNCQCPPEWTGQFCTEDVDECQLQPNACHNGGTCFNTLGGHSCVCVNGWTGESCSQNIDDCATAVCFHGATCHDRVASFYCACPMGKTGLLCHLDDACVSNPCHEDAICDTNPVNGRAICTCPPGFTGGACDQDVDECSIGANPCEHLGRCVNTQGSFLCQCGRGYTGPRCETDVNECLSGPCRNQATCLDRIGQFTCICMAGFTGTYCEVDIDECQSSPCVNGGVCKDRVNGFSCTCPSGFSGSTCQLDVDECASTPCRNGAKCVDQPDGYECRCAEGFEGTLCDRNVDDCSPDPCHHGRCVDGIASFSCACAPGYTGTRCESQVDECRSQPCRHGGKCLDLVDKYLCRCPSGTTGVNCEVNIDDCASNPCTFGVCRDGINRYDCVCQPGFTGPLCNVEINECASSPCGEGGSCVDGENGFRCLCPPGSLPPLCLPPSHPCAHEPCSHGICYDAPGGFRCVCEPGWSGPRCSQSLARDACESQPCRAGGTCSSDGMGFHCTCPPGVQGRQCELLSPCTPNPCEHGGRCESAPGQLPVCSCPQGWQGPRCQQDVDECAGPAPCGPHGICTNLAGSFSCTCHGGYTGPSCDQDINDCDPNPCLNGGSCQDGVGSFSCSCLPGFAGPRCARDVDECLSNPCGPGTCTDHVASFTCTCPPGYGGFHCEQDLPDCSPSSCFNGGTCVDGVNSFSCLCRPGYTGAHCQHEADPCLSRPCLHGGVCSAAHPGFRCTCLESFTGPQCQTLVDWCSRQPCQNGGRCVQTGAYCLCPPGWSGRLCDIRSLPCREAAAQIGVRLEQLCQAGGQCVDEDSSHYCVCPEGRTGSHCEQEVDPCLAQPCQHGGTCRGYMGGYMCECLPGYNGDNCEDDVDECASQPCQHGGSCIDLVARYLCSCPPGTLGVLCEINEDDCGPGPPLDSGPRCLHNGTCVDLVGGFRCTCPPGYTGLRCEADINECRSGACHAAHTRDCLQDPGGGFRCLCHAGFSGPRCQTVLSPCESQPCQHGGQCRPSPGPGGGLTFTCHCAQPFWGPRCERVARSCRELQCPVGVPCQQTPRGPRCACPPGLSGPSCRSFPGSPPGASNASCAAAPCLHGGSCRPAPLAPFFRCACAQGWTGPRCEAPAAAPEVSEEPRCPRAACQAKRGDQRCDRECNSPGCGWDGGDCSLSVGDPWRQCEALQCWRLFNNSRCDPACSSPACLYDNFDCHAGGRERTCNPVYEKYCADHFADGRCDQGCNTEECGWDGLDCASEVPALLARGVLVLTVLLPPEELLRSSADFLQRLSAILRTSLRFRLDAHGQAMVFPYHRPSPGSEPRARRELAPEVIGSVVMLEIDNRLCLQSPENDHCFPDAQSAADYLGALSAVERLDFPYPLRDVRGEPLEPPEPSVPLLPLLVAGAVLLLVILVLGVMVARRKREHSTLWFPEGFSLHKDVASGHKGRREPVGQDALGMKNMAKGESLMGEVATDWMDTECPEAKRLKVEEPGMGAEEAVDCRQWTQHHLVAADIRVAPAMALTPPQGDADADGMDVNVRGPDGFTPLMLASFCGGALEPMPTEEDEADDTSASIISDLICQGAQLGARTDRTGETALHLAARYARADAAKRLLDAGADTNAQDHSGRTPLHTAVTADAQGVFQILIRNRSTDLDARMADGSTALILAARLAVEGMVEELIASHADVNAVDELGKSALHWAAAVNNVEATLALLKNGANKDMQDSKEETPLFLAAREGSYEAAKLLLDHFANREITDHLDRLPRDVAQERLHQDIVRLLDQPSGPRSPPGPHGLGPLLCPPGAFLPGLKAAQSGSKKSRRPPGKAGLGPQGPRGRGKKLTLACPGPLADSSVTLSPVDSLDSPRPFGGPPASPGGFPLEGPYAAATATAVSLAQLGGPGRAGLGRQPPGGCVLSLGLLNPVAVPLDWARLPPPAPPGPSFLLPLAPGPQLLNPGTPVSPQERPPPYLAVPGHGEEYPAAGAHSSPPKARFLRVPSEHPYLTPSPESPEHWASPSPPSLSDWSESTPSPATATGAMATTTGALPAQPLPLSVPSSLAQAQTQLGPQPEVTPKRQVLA
Torsin-1A-interacting protein 2 (Homo sapiens), sequence (Q8NFQ8 whole entry, looked up): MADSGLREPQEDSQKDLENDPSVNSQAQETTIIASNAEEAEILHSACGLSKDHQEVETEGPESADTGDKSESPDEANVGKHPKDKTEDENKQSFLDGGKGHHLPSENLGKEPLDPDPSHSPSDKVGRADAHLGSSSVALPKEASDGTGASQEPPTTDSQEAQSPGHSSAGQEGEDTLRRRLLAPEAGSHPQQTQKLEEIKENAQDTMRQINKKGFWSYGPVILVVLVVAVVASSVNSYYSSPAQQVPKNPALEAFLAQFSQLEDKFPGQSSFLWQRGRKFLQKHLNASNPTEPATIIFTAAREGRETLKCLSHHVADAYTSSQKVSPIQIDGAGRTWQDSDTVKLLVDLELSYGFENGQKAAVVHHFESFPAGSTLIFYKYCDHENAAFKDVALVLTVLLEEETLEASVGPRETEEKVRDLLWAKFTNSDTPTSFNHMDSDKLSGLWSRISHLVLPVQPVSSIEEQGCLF

With `CN1CCC(c2ccc(CO)cc2)=CC1C1CC1` (stereo not given), the composite z-score in assay [1] was 0.142; in assay [5], -0.183; in [7], -0.308; in assay [8], 0.062; in [9], -0.218; in assay [10], -0.154. Moreover, the z-score in [2] is -1.01 (inactive); in assay [3] it was -1.39 (inactive); in [4] it was 0.978 (inactive); in assay [6], -0.409 (inactive).
In the case of `C[C@@H]1Cc2c(cnc3c2CN(C)CC3)CO1`, the composite z-score in [1] is -0.377; in [5], -0.0214; in assay [7] it was -0.153; in assay [8], 0.603; in assay [9], -0.78; in [10] it was 0.0255. For the same compound, the z-score was -0.0303 (inactive) in [2], -0.591 (inactive) in assay [3], -0.582 (inactive) in assay [4] and 0.262 (inactive) in [6].
In the case of `CCCc1cc2c(n1Cc1ccc(C)cc1)C(C)C1CN(C(=O)c3ccccc3)C(C)(C(=O)OC)C21` (stereo not given), the composite z-score is 0.0451 in [1]; 3.08 in assay [5]; 1.02 in assay [7]; -0.366 in assay [8]; 1.11 in [9]; 0.834 in [10]. Moreover, the z-score in assay [2] is -1.78 (inactive); in assay [3], 0.625 (inactive); in assay [4], -0.689 (inactive); in assay [6] it was -0.694 (inactive).
Regarding `OCc1ccc(C2=CC(c3cccs3)N(Cc3cccc(OC(F)(F)F)c3)CC2)cc1` (stereo not given), the composite z-score was 1.08 in assay [1]; 1.1 in assay [5]; -0.145 in assay [7]; 0.257 in assay [8]; 0.0155 in assay [9]; -0.1 in [10]. For the same compound, the z-score in assay [2] was -0.583 (inactive); in [3], -3.83 (inactive); in assay [4], 4.58 (inactive); in [6], 0.398 (inactive).
As for `CC1N(P(=O)(c2ccccc2)c2ccccc2)CC(O)(c2ccccc2)CC12CC2` (stereo not given), the composite z-score in assay [1] is 0.453 and -1.07; in [5], 3.87 and 3.05; in assay [7], 0.084 and 0.644; in assay [8] it was -1.15 and -1.06; in assay [9], -1.14 and -0.154; in assay [10], -0.0565 and 0.174. In addition, the z-score in assay [2] is 0.401 (inactive) and -2.96 (inactive); in assay [3], 0.614 (inactive) and -1.46 (inactive); in assay [4] it was 0.973 (inactive) and 0.0418 (inactive); in assay [6] it was -0.476 (inactive) and -0.172 (inactive).
On to `CN1CCC(c2ccc(CO)cc2)=CC1c1cccs1` (stereo not given), for which the composite z-score is -0.534 in assay [1]; -1.32 in assay [5]; -0.166 in assay [7]; 0.269 in assay [8]; 0.245 in [9]; -0.0828 in assay [10]. For the same compound, the z-score in assay [2] was -0.539 (inactive); in assay [3] it was -2.27 (inactive); in assay [4] it was 2.81 (inactive); in assay [6], 0.358 (inactive).
On to `CCCc1cc2c(n1Cc1cccc(Cl)c1)C(C)C1CN(C(=O)c3ccccc3)C(C)(C(=O)OC)C21` (stereo not given), for which the composite z-score in [1] is -0.287; in [5] it was 3.21; in assay [7], 0.411; in assay [8], -0.146; in assay [9], 1.11; in assay [10], 0.118. The z-score in assay [2] was -0.319 (inactive); in [3] it was 0.431 (inactive); in assay [4], 0.282 (inactive); in [6] it was -0.449 (inactive).
As to `CCc1cc2c(nc1CC)CCN(CCC(C)=NOC)C2`, the composite z-score in [1] worked out at 0.766; in assay [5], 0.839; in assay [7], 0.327; in assay [8] it was 0.601; in [9], 0.0855; in assay [10], 0.0631. For the same compound, the z-score is 0.259 (inactive) in assay [2], -1.54 (inactive) in assay [3], -0.21 (inactive) in assay [4] and -0.0797 (inactive) in assay [6].
As for `C[C@@H]1OC=C2[C@@H](O)[C@H]3O[C@H]3C(=O)[C@]23[C@H]1[C@H]1C2=C([C@@H](O)[C@H]4O[C@H]4C2=O)[C@@H]3O[C@@H]1C`, the composite z-score in assay [1] was -0.259; in [5], -0.957; in assay [7], -0.101; in assay [8], 0.195; in [9] it was -0.186; in assay [10] it was -0.0689. Moreover, the z-score was -0.676 (inactive) in [2], 0.585 (inactive) in [3], 0.0254 (inactive) in assay [4] and -0.101 (inactive) in assay [6].
Consider `CCCC=C(CCC)[C@@H](NP(=O)(c1ccccc1)c1ccccc1)c1ccccc1`, for which the composite z-score in assay [1] is 0.905; in [5], 0.732; in assay [7], -0.17; in assay [8], 1.11; in [9], 0.474; in [10] it was -0.106. The z-score in assay [2] is -0.564 (inactive); in assay [3], 0.652 (inactive); in [4] it was 0.0781 (inactive); in [6], -0.431 (inactive).
For the compound `C[C@H]1O[C@H]2C3=C(C(=O)[C@@H]4O[C@@H]4[C@@H]3O)[C@@H]1[C@@H]1[C@@H](C)OC=C3[C@@H](O)[C@H]4O[C@H]4C(=O)[C@]312`, the composite z-score was -1.42 in assay [1]; -0.697 in assay [5]; -0.166 in [7]; -0.394 in [8]; -1.62 in [9]; -0.0238 in [10]. The z-score in [2] is -1.16 (inactive); in [3] it was -0.568 (inactive); in assay [4], -0.584 (inactive); in [6] it was -0.529 (inactive).
Take `CCCC[C@@H]1C[C@H]1[C@@H](NP(=O)(c1ccccc1)c1ccccc1)c1ccc(Cl)cc1`: the composite z-score in assay [1] is -0.571; in assay [5], 0.748; in [7], 0.195; in [8], -1.67; in assay [9], -0.582; in [10], -0.263. For the same compound, the z-score in assay [2] was -0.513 (inactive); in assay [3] it was -10.8 (active); in assay [4], 0.0654 (inactive); in [6], -0.412 (inactive).
Consider `CCCc1cc2c(n1CCO)C(C)C1CN(C(=O)c3ccccc3)C(C)(C(=O)OC)C21` (stereo not given), for which the composite z-score in assay [1] is -0.147; in assay [5], 2.94; in assay [7] it was 0.851; in [8], -0.562; in assay [9] it was 0.386; in assay [10] it was 0.427. Moreover, the z-score in assay [2] was -0.28 (inactive); in assay [3] it was 1.08 (inactive); in [4], 0.158 (inactive); in assay [6] it was -0.0807 (inactive).
For `COC(=O)[C@@]1(Cc2ccc(F)cc2)[C@H]2c3cc(C(=O)N(C)C)[nH]c3C[C@H]2CN1C(=O)c1ccccc1`, the composite z-score in assay [1] is -0.128; in [5], 3.23; in assay [7], 0.153 [setting not given]; in [8], -0.512; in assay [9] it was -0.388; in [10], -0.0573 [setting not given]. Moreover, the z-score in assay [2] was 0.531 [setting not given] (inactive); in assay [3] it was 0.0211 [setting not given] (inactive); in [4] it was 0.229 [setting not given] (inactive); in assay [6], -0.152 [setting not given] (inactive).
With `OCc1ccc(C2=CC(C3CC3)N(Cc3sc4ccccc4c3Cl)CC2)cc1` (stereo not given), the composite z-score in assay [1] is 1.56; in assay [5], 1.55; in assay [7] it was -0.0416; in [8], 0.448; in assay [9], 0.68; in assay [10], -0.0493. In addition, the z-score is -0.102 (inactive) in assay [2], -5.01 (inactive) in [3], 1.47 (inactive) in assay [4] and -1.09 (inactive) in assay [6].
As to `COC(=O)[C@@]1(Cc2ccccc2)[C@H]2c3cc(C(=O)N(C)C)[nH]c3C[C@H]2CN1C(=O)c1ccccc1`, the composite z-score was -0.94 in assay [1]; 0.745 in [5]; -0.0238 in assay [7]; -1.23 in assay [8]; -0.984 in assay [9]; -0.116 in [10]. Also, the z-score is 0.0969 (inactive) in assay [2], 0.8 (inactive) in assay [3], 0.98 (inactive) in [4] and -0.482 (inactive) in assay [6].
